# Screening data as filed in PubChem BioAssay.
# An excerpt weighted towards active compounds, which were near 32% of everything screened.
# PostGolgi ctrl = inhibits growth of the yeast control strain; inhibition, % at 10 µM; AID 738; efflux-deficient yeast background strain, growth absorbance A615, 16 h; hit rate 5% among 98,000
# CYP2C19 inh = human CYP2C19 inhibition; hit rate 21% among 96,000; inhibition, % at 5 µM; AID 778; CYP2C19 Supersomes, luciferin-H EGE luminescence, 30 min;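 active = CYP2C19 inhibition above a set limit at 5 µM in the primary screen, cut at about 50% in these data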;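 note: plate controls were negative control wells for no effect and 2.5 mM tranylcypromine positive control for full effect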
# CYP2C19 act = increases human CYP2C19 enzyme activity; recombinant CYP2C19, luciferin-H EGE luminescence; stronger effect = higher value; 0 = fully inhibited enzyme, 1 = untreated enzyme; activation factor at 5 µM; 96,000 tested, under 10 active;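 active = activation factor of at least 2 at 5 µM in the primary screen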;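 note: 0 = wells with 2.5 mM tranylcypromine and 1 = vehicle-only wells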
# PostGolgi yeast = growth inhibition of a yeast mutant, post-Golgi transport screen. AID 739. inhibition, % at 10 µM. hit rate 0.9% among 98,000. post-Golgi transport phenotypic cell assay;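 note: yeast cells grown in 1536-well plates; yeast grown about 18 h at 30C before absorbance read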
# CYP2C9 inh = inhibitors of human CYP2C9; P11712; CYP2C9 Supersomes, luciferin-H conversion, luminescence; inhibition, % at 5 µM; hit rate 20% among 96,000; AID 777;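 active = blocking of liver enzyme CYP2C9 beyond about 50% at 5 µM, limit read from the data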
# Target sequence (P11712 whole entry, looked up): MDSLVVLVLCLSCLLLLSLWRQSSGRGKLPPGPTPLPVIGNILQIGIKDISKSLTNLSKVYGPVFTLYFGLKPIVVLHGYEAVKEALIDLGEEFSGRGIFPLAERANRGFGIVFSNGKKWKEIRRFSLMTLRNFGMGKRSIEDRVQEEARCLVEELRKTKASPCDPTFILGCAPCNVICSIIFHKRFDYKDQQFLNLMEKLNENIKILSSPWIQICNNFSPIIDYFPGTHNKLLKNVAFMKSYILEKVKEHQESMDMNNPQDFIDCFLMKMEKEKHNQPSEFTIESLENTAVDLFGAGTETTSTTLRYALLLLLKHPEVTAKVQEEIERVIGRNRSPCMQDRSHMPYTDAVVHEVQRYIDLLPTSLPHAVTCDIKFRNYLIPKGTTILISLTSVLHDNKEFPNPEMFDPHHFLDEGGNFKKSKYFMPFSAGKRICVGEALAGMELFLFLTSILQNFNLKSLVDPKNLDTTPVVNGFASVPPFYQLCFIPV
# CYP2C9 act = increases human cytochrome P450 2C9 activity. P11712. recombinant CYP2C9, luciferin-H conversion, luminescence; stronger effect = higher value; factor 1 = untreated enzyme, 0 = blocked. activation factor at 5 µM. hit rate 1.4% among 96,000. AID 1024;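 active = activation factor of 2 or more for CYP2C9 at a 5 µM dose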;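 note: 0 = sulfaphenazole-blocked wells and 1 = vehicle-only wells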
# Active calls of the source: *; · = no result shown. Cut-off read from the data, not from the text of the source, unless noted: active = inhibition above about 30%; inactive = the rest.
SMILES,PostGolgi ctrl,CYP2C19 inh,CYP2C19 act,PostGolgi yeast,CYP2C9 inh,CYP2C9 act
Cc1cccc(-c2nc(=S)c3c(o2)CCCC3)c1,3.5,13.9,0.9,9.0,-145.5,2.5*
COc1cc(S(=O)(=O)Nc2cccc(C(=O)O)c2)c(OC)cc1Cl,2.4,-10.2,1.1,-5.2,-10.0,1.1
O=C(/C=C/c1c(Cl)cccc1Cl)Nc1ccncc1,92.0*,93.7*,0.1,51.5*,93.1*,0.1
c1ccc(-c2nc3cnccn3c2Nc2ccc3c(c2)OCCO3)cc1,9.5,·,·,4.2,·,·
COc1ccc(S(=O)(=O)N(C)CC(=O)Nc2ccccc2OC)cc1,6.0,73.1*,0.3,-1.1,-15.2,1.2
CC1=CC(C)(C)N(C(=O)CSc2ncn[nH]2)c2ccc(C)cc21,9.2,89.4*,0.1,15.5,55.4*,0.4
CCC(c1nnnn1Cc1ccccc1)N(Cc1ccco1)Cc1cc2cc(OC)ccc2[nH]c1=O (stereo unspecified),40.6*,24.8,0.8,-0.2,48.2,0.5
CCOC(=O)C1=C(C)N=C2SC(CC)C(=O)N2C1c1cccc(F)c1 (stereo unspecified),23.6,90.9*,0.1,4.0,75.3*,0.2
COc1ccc2c(c1)C(C)=CC(C)(C)N2C(=O)CSc1nnc(-c2ccc(C)cc2)o1,20.9,65.8*,0.3,52.0*,65.1*,0.3
CCOc1ccc2[nH]c(=O)c(CN(CCc3ccccc3)C(=O)c3cnccn3)cc2c1,-2.3,51.4*,0.5,12.7,40.5,0.6
O=C(O)C=C1CCN(c2ncc(C(F)(F)F)cc2Cl)CC1,6.7,·,·,-2.4,·,·
O=C(NCc1ccccn1)Nc1ccc(Cl)c(Cl)c1,46.5*,·,·,-9.4,·,·
CC(OC(=O)CN1C(=O)NC(C)(C)C1=O)C(=O)c1ccccc1 (stereo unspecified),-2.4,59.6*,0.4,1.3,23.9,0.8
CCCC(=O)NCCSC,3.8,-4.9,1,7.5,-5.2,1.1
CC(C)C(c1nnnn1C1CCCC1)N1CCc2ccccc21 (stereo unspecified),15.4,29.8,0.7,12.9,56.7*,0.4
C=CCSc1nnc(-c2ccc(Cl)cc2Cl)o1,8.8,84.2*,0.2,8.7,32.0,0.7
NS(=O)(=O)c1ccc(CCNC(=O)CNC(=O)C2CCCCC2)cc1,0.9,7.6,0.9,4.6,14.2,0.9
COc1ccc(OC)c(C(c2nnnn2C2CCCC2)N2CCN(c3ccccc3)CC2)c1 (stereo unspecified),16.5,89.5*,0.1,-1.9,81.7*,0.2
Cc1ccc(C(=O)Nc2ccc(O)cc2C(=O)O)cc1C,-0.7,10.9,0.9,-15.1,6.3,0.9
Cc1ccc(-n2nc3c(c2NC(=O)c2cccs2)CSC3)cc1,-5.8,22.0,0.8,10.7,71.8*,0.3
COc1ccccc1C1CC(=O)NC(SCC(=O)Nc2ccccc2)=C1C#N (stereo unspecified),6.8,76.0*,0.2,-3.9,40.5,0.6
CCOC(=O)c1[nH]c2ccc(Br)cc2c1NC(=O)CCN1CCC(C(=O)OCC)CC1,1.0,76.4*,0.2,-1.0,49.4,0.5
Cc1ccc(S(=O)(=O)NC(CC(=O)NCC2CCCO2)c2ccco2)cc1 (stereo unspecified),9.1,0.0,1,-6.0,-7.6,1.1
COC(=O)c1cc(-c2c(C)nn(-c3ccccc3)c2C)n[nH]1,16.6,-5.0,1.1,-4.4,-4.9,1
CCCC(=O)Oc1ccccc1C1SCc2cc(C)c(C)cc2CS1,-3.5,-4.0,1,-1.0,9.5,0.9
SMILES,PostGolgi ctrl,CYP2C19 inh,CYP2C19 act,PostGolgi yeast,CYP2C9 inh,CYP2C9 act
Cc1sc(NC(=O)c2ccco2)c(CN2CCCCC2)c1C,23.6,1.9,1,-8.3,11.0,0.9
Cc1nn(-c2ccccc2)c2sc(C(=O)C(C#N)c3ccccn3)cc12 (stereo unspecified),·,8.7,0.9,·,36.9,0.6
O=C1/C(=C/Nc2ccc3c(c2)OCO3)CCc2ccccc21,9.6,44.5,0.6,0.3,48.1,0.5
Cc1cc(C)cc(OC(=O)CS(=O)c2ccc(C(F)(F)F)cc2[N+](=O)[O-])c1 (stereo unspecified),35.2*,-2.6,1,12.9,-102.2,2*
O=c1cc(CSc2ccc(S(=O)(=O)N3CCCCC3)cn2)nc2sccn12,73.4*,65.9*,0.3,78.9*,79.7*,0.2
O=c1[nH]c(C2CCCN(S(=O)(=O)c3ccccc3)C2)nc2c1nnn2Cc1ccccc1 (stereo unspecified),9.2,44.3,0.6,17.8,80.7*,0.2
O=S(=O)(c1cccc2cccnc12)N1CCN(c2ccccc2)CC1,10.3,98.7*,0,22.8,-178.5,2.8*
Cc1ccc(CNC(=O)CCS(=O)(=O)c2cc(Br)cc3c2N(C(=O)C2CC2)CC3)o1,2.2,48.0,0.5,-0.9,88.6*,0.1
CCCC(=O)c1c[nH]c(C(=O)NCc2ccco2)c1,-3.6,11.4,0.9,-2.6,4.3,1
COc1ccc(C2=C(C#N)C(=O)OC2)cc1,14.0,-3.6,1,-5.3,·,·
CCC(Sc1nnc(-c2ccc(C)c(Cl)c2)n1CC)C(=O)Nc1nccs1 (stereo unspecified),22.1,49.2,0.5,-2.9,43.8,0.6
CC(C)N1C(=O)C(Cc2nc3ccccc3c(=O)n2-c2ccccc2)c2ccccc21 (stereo unspecified),27.2,22.6,0.8,-6.5,35.0,0.7
CC(=O)Nc1ccc(OCC(O)Cn2nc(C)nc2C)cc1 (stereo unspecified),12.3,2.9,1,-5.4,-7.2,1.1
CCOC(=O)C1=C(C)NC(=O)CC1c1ccccc1 (stereo unspecified),-1.8,7.6,0.9,-2.6,-2.7,1
Cc1nc(NC(=O)CSc2nnnn2Cc2ccccc2)sc1C,-1.0,81.4*,0.2,-5.3,51.0*,0.5
CCOC(=O)c1cnc(SCC(=O)N2CCN(c3ccccc3)CC2)nc1N,22.5,25.5,0.7,-0.8,32.3,0.7
COc1ccc(CCNC(=O)c2sc3cc(C)ccc3c2Cl)cc1,-3.0,50.2*,0.5,3.7,55.9*,0.4
O=C(Cn1c(=O)oc2cc(S(=O)(=O)N3CCOCC3)ccc21)N1CCc2ccccc2C1,-7.9,-14.2,1.1,-3.1,5.5,0.9
Cc1occc1C(=O)N1CCN(c2ncccn2)CC1,2.9,11.5,0.9,3.6,10.2,0.9
COC(=O)c1cc2ccc(OC)c(OC)c2c(=O)s1,-4.5,56.7*,0.4,-5.1,26.6,0.7
Cc1ccc(CSCCNC(=O)CSCc2ccc([N+](=O)[O-])cc2)cc1,26.0,58.1*,0.4,1.8,74.9*,0.3
NC(=O)c1ccc(C2SCC(=O)N2Cc2ccccc2)cc1 (stereo unspecified),4.1,23.2,0.8,1.0,15.7,0.8
Cc1ccc(NC(=O)N(Cc2ccc3c(c2)OCO3)Cc2cc3cc4c(cc3[nH]c2=O)OCCO4)cc1,55.9*,-3.5,1,24.2,-3.0,1
